Measurements from PubChem BioAssay AID2289 (National Center for Advancing Translational Sciences (NCATS), 2010).
Among all 340,000 compounds or so, about 3,300 (0.97%) were called active. Another 9% or so got no clear call; they are omitted. Calls follow the shape of the dose curve; as a rule, active = well fitted inhibition curve with a large enough effect; inconclusive = small, poorly fitted or top-dose-only effect, or effect the other way; inactive = flat fitted curve, though single readings scatter. This is one part of the list.

Experiment: qHTS Assay for Modulators of miRNAs and/or Inhibitors of miR-21; also: nearly all actives have a fitted effect of over 55% in size
Settings: HeLa miR-21-FLuc reporter, luciferase luminescence, 48 h; actives lower the signal
How it was run: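 Using DMEM plus 10% FBS, HeLa miR-21-FLuc cells are incubated with test compounds (final up to about 40uM) for 48 hours; firefly luciferase signal is then imaged following reagent-mediated lysis.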
Potency is read from the fitted curve at half-maximal effect.

Potency, active:
CCOC(=O)c1cc2c(nc1N)CC(C)(CC)OC2 (configuration not stated) 7.36 µM, CNc1nc(N2CCc3ccccc32)ncc1F 1.85 µM, O=C(Cn1cnc2ccccc2c1=O)c1ccc(Cl)cc1 7.36 µM, Cc1cccc(C(=O)Nc2ccc3c(c2)ncn3C)c1 1.47 µM, O=C(c1ccco1)N1CCN(C(c2ccccn2)c2nnnn2C2CCCC2)CC1 (configuration not stated) 7.36 µM, Cc1ccccc1OCc1nc2ccccc2c(=O)n1N 16.5 µM, C=C(C)C1CC=C(C)/C(=N/NC(=O)c2ccoc2C)C1 (configuration not stated) 4.65 µM, Fc1ccc(-c2nc(-c3cnccn3)no2)c(Cl)c1 0.464 µM, CCOC(=O)c1ccc(Nc2cnc3ccccc3n2)cc1 1.47 µM, CC(C)(C)c1ccc(/C=C/C(=O)N2CCOCC2)cc1 6.56 µM, CN1CCc2c(sc(NC(=O)C3COc4ccccc4O3)c2C(N)=O)C1 (configuration not stated) 9.27 µM, Cc1ccc(Cl)c(OCC(=O)Nc2cccnc2)c1 3.29 µM, O=c1oc2cc(O)ccc2cc1-c1ccccc1 13.1 µM, Fc1ccccc1CSc1nnc(-c2cccs2)o1 3.29 µM, Cc1ccc(-c2cc(C(=O)Nc3cccnc3)[nH]n2)c(O)c1C 2.93 µM, CCc1cc2c(SCC(=O)c3ccccc3)ncnc2s1 8.26 µM, COc1ccc(/C(N)=N/OC(=O)c2ccco2)cc1OC 1.85 µM, Cc1ccc2scc(N3CCCC(C)C3)c(=O)c2c1 (configuration not stated) 6.56 µM, COC(=O)c1ccc(N2OC3(C)C=CC2CC3)cc1 (configuration not stated) 13.1 µM, Cc1cccc(OCc2nc3ccccc3n2C)c1 16.5 µM, O=C(Nc1ccccc1Cl)c1ccc(-c2ccccn2)s1 0.826 µM, CCCC(=O)Nc1ccc(NC(=O)C23CC4CC(CC(C4)C2)C3)cn1 18.5 µM, CN1CCN(C(=S)c2ccc(-c3cccc(Cl)c3Cl)o2)CC1 5.21 µM, CSc1c(C#N)c(N)c(C#N)c2c1COC(C)(C)C2 18.5 µM, C/C(=N\NC(=O)c1nn(C)c(C)c1Br)c1cccc(NC(=O)c2ccc(F)cc2)c1 1.85 µM, Cc1ccc(OCC(=O)O/N=C(\N)c2ccccn2)cc1 3.29 µM, O=c1n(Cc2ccccc2Cl)nc2n1-c1ccccc1SC2 10.4 µM, Cc1ccc(C)c(NC(=O)c2cc(-c3cc(C)ccc3O)n[nH]2)c1 5.21 µM, Cc1ccc(COc2ccc3c(c2)OCO3)cc1 3.69 µM, CN(C)c1ccc(-n2cccc2/C=N/n2cnnc2)cc1 8.26 µM, O/N=C/c1ccc(OCc2ccccc2)c(Cl)c1 2.07 µM, Fc1ccccc1NC(=S)N/N=C/c1ccccc1Br 4.65 µM, CCN(/C=N/c1sc2c(c1C#N)CCCCC2)CC 3.69 µM, N/C(=N\OC(=O)c1ccco1)c1ccc(Cl)cc1 4.65 µM, Clc1ccc2c(c1)C1OCCC1C(c1ccco1)N2 (configuration not stated) 6.56 µM, CCCNC(=O)c1cccc(COc2ccccc2OC)c1 2.07 µM, COc1ccccc1OCCNC(=O)c1ccc(Br)cc1 16.5 µM, COc1ccccc1OCCNC(=O)c1ccc2c(c1)CCC2 5.85 µM, CCC(=O)c1ccc(OCc2ccccc2)c(OC)c1 6.56 µM, Cc1ccc(OCCNC(=O)c2ccc(C)cc2)cc1 14.7 µM, Clc1cccc(Cl)c1Cn1ccc(C2CC2)n1 10.4 µM, O=C(NCc1ccccc1)c1c[nH]c2cc3c(cc2c1=O)OCCO3 2.33 µM, Cc1ccc(N/C=C/c2onc(C)c2[N+](=O)[O-])cc1 0.185 µM, Cc1cc(O)ccc1N/C=C/c1onc(C)c1[N+](=O)[O-] 1.04 µM, Oc1ccccc1N1CCN(c2ccc3ccccc3n2)CC1 0.826 µM, O=C(c1ccc2ccccc2n1)N1CCN(c2ccccc2Cl)CC1 16.5 µM, CN(C)c1cnn(-c2ccccc2)c(=O)c1Cl 14.7 µM, CC(=O)Nc1ccc(OCC(O)Cn2ccnc2)cc1 (configuration not stated) 16.5 µM, COc1ccc(-c2cnc3ccccc3n2)cc1NC(=O)CNC(=O)c1ccccc1 6.56 µM, CCOC(=O)c1ccc2c(c1)NCc1cccc(OC)c1O2 3.29 µM, CCN(CC)c1ccc(/C=N/N2CCOCC2)c(O)c1 2.93 µM, Cc1cccc(NC(=O)Nc2cc(C)cc(C)n2)c1 0.736 µM, CSc1ccc(NC(=O)Nc2cc(C)ccn2)cc1 0.104 µM, Cc1ccc(NC(=O)Nc2cccc(C)n2)cc1 2.07 µM, COc1cccc(NC(=S)Nc2cc(C)cc(C)n2)c1 4.65 µM, Cc1cc(C)nc(NC(=O)/C=C/c2ccccc2Cl)c1 2.07 µM, CC(NC(=O)c1ccccc1NC(=O)c1ccco1)C(=O)O (configuration not stated) 6.56 µM, CN(C)/C=N/c1nc(-c2ccc3ccccc3c2)cs1 1.31 µM, COc1ccc(-c2csc(N)n2)cc1F 9.27 µM, COc1ccc(-c2cn3cccc(C)c3n2)cc1F 0.927 µM, Nc1nc(-c2ccc3ccccc3c2)cs1 1.65 µM, COc1ccc(NC(=O)/C=C/c2ccccc2)cn1 1.65 µM, CCOC(=O)c1ccc(OS(=O)(=O)c2ccccc2)c(OC)c1 1.31 µM, COc1ccc(/C=C/C(=O)Nc2ccccc2)cc1OC 4.14 µM, COc1ccccc1NC(=S)N/N=C/c1ccc(O)cc1 0.736 µM, COc1cc(/C=N/NC(=O)Nc2ccccc2)ccc1OC(C)=O 8.26 µM, COc1ccc(/C=C/C(=O)O/N=C(\N)c2ccccc2)cc1OC 5.85 µM, Cc1cccc(/C(N)=N/OC(=O)c2ccc(F)cc2)c1 4.65 µM, CCN(CC)c1ccc(/C=N/NC(=O)Nc2ccccc2)cc1 4.14 µM, O=C(/C=C/c1ccccc1)Nc1cccnc1Cl 1.85 µM, COc1ccc(C(=O)O/N=C(\N)c2cccc(C)c2)cc1OC 8.26 µM, CCCCCC(=O)N/N=C/c1ccc(N(C)C)cc1 13.1 µM, COc1ccc2c(c1)CC/C2=N\OC(=O)c1cccc(C)c1 4.14 µM, COc1ccc(C(=O)O/N=C(\N)c2ccccc2)cc1OC 2.07 µM, Cc1ccccc1/C(N)=N/OC(=O)/C=C/c1ccccc1 5.21 µM, CC(=O)Oc1ccc(/C=N/NC(=S)Nc2ccccc2)cc1 0.656 µM, C=CCn1cccc(C(=O)Nc2ccc(N(C)C)cc2)c1=O 4.65 µM, Clc1cccc(-c2cc3nc4c(c(NCc5ccco5)n3n2)CCCC4)c1 2.93 µM, c1ccc(CSc2ccc(-c3cccs3)nn2)cc1 2.93 µM, Fc1cccc(CSc2ccc(-c3cccs3)nn2)c1 4.14 µM, c1ccc(CSc2ccc(-c3cccnc3)nn2)cc1 6.56 µM, Cc1cccc(CSc2ccc(-c3cccs3)nn2)c1 7.36 µM, Cc1cc(Nc2ccccc2)nc2cc(O)ccc12 13.1 µM, CCOc1ccc(Nc2cc(C)c3ccccc3n2)cc1 18.5 µM, COc1ccc(Nc2cc(C)c3ccccc3n2)cc1 5.85 µM, COc1ccc(Nc2nc(C)c3ccccc3n2)cc1 3.29 µM, COc1ccc(-n2nc([N+](=O)[O-])c(=NCc3cccnc3)n2O)cc1 2.33 µM, Cc1ccc(CN=c2c([N+](=O)[O-])nn(-c3ccc4c(c3)OCCO4)n2O)cc1 1.31 µM, COc1ccc(-n2nc([N+](=O)[O-])c(=NCc3ccc4c(c3)OCO4)n2O)cc1 1.65 µM, O=[N+]([O-])c1nn(-c2ccc3c(c2)OCCO3)n(O)c1=NCc1ccc(F)cc1 1.17 µM, CCOC(=O)c1sc(NC(=O)c2ccccc2)cc1C 0.521 µM, CCOC(=O)c1sc(NC(=O)c2sccc2C)cc1C 0.369 µM, CCOC(=O)c1sc(NC(=O)C2CCC2)cc1C 4.65 µM, COc1ccc2[nH]c(=O)c(CNc3ccccc3C)cc2c1 7.36 µM, O=C(N=Nc1c(O)n(Cc2ccccc2)c2ccccc12)c1ccc(O)cc1 6.56 µM, Cc1ccc(NC(=O)CSCc2ccc(F)cc2)cc1 6.56 µM, O=C(CSCc1c(F)cccc1F)Nc1ccccc1 5.85 µM, O=C(CSCc1ccccc1)Nc1ccc(F)c(F)c1 14.7 µM, O=C(CSCc1ccccc1)Nc1cccc(F)c1 13.1 µM, O=C(NCCc1ccccc1F)c1cccc2cccnc12 3.29 µM, Cc1ccc(Nc2ncccc2C(N)=O)cc1 1.65 µM, Cc1ccc(NC(=O)c2cccc3cccnc23)cc1 3.69 µM, NC(=O)c1cccnc1Nc1cccc([N+](=O)[O-])c1 6.56 µM, Cc1ccc(Nc2ncccc2C(N)=O)cc1[N+](=O)[O-] 3.29 µM, Cc1cc(Cl)ccc1Nc1ncccc1C(N)=O 2.07 µM, CC(C)OC(=O)CSc1nc(N)c(C#N)cc1C#N 5.85 µM, Cc1c(-c2nsc(NC(=O)c3cccs3)n2)nnn1-c1ccc(Br)cc1 1.85 µM
